From PubChem
Most compounds without a hit are left out; they make up all but 0.37% or so of the library.
Rac1 wt GTP bind = human Rac1 wildtype GTP binding, inhibitors and activators; AID 757; 190,000 tested, 0.27% active; GST-Rac1 beads, fluorescent GTP binding, flow cytometry; actives lie on both sides; 0 = cold GTP competed, 100 = untreated; P63000; GTP binding activity (% of control), % at 10 µM;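 active = GTP binding activity at least 20 points away from the 100% control level, either lower or higher; inconclusive = compound flagged as likely green fluorescent, judged across all proteins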
Rab2A wt mod = changes GTP binding to wildtype dog Rab2A, up or down. GTP binding activity, % at 10 µM. GST-Rab2 wt beads, Bodipy-GTP binding, flow cytometry. 190,000 tested, 0.19% active;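 active = GTP binding activity at least 20 points away from 100%, either lowered or raised; inconclusive = signal likely due to the compound's own green fluorescence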;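 also: 0% = beads with excess unlabeled GTP and 100% = no-compound control corrected for plate trend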
Rac1 mut GTP = human Rac1 activated mutant GTP binding change. P63000. GST-Rac1 activated beads, fluorescent GTP binding, flow cytometry; actives lie on both sides; 100% means binding = to untreated wells. percent activity (GTP binding), % at 10 µM. 190,000 tested, 0.11% active. AID 764;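 active = GTP binding at least 20 percentage points away from the 100% baseline, in either direction, so actives lie on both sides; inconclusive = Compound likely fluorescent itself, or too few beads counted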
Cdc42 wt GTP = modulators (inhibitors or activators) of GTP binding to human Cdc42 wildtype; percent activity (GTP binding), % at 10 µM; GST-Cdc42 beads, Bodipy-GTP binding, flow cytometry; actives lie on both sides; 190,000 tested, 0.2% active;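 active = percent activity GTP binding at least 20 points away from the 100% baseline, either down as inhibitor or up as activator; inconclusive = compound flagged as likely green fluorescent from well-wide comparison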;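 also: median bead fluorescence of bound Bodipy-FL-GTP at 100 nM; 0% = excess unlabeled GTP control and 100% = no compound control; below 100% means less GTP binding so inhibitor and above means activator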
Target sequence (P60953 whole entry, looked up): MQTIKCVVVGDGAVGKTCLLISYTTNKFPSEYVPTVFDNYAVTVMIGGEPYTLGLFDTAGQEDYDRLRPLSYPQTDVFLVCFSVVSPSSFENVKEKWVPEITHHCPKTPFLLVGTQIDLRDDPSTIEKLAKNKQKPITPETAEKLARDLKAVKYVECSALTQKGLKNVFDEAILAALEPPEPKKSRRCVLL
HRas wt GTP = modulators of GTP binding to human HRas wildtype; 190,000 tested, 0.14% active; AID 759; GST-Ras wt beads, Bodipy-FL-GTP binding, flow cytometry; actives lie on both sides; GTP binding activity, % at 10 µM;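 active = GTP binding activity at least 20% away from the 100% baseline, either lowered as inhibitor or raised as activator; inconclusive = flagged as likely green fluorescent, judged across all proteins in the well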;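 also: 0% = unlabeled GTP competition control and 100% = no-compound control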
Target sequence (P01112 whole entry, looked up): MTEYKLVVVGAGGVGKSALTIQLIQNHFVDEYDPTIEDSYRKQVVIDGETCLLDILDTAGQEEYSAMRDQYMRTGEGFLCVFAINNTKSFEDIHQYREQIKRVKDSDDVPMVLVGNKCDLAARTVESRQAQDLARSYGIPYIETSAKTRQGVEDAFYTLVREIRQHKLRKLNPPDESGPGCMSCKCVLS
Rab7 wt GTP bind = modulators of GTP binding to dog Rab7 wildtype GTPase | GST-Rab7 beads, fluorescent GTP binding, flow cytometry; actives lie on both sides; untreated = 100%, excess cold GTP = 0% | GTP binding activity (percent of control), % at 10 µM | 190,000 tested, 0.055% active | AID 758;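 active = fluorescent GTP binding to Rab7 beads changed by at least 20 points from the 100% baseline, either direction, mostly lower; inconclusive = compound itself probably fluorescent, or too few beads counted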;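 also: median green fluorescence of bound Bodipy-FL-GTP per Rab7 bead population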
* = called active by the depositor; u = inconclusive; [ ] = remark or other dose.

SMILES	Rac1 wt GTP bind	Rab2A wt mod	Rac1 mut GTP	Cdc42 wt GTP	HRas wt GTP	Rab7 wt GTP bind
S=c1[nH]nc(-c2ccco2)n1-c1ccccc1Cl	77*	85	79*	79*	84	88
OC(COc1ccc2ccccc2c1)Cn1ccnc1 (stereo unspecified)	98	97	96	98	98	97
Cc1cc(NC(=O)CSc2nc3ccccc3c(=O)n2C2CCCC2)no1	104	102	101	102	100	103
S=c1[nH]nc(-c2ccco2)n1-c1ccc(Cl)cc1	82	82	78*	82	81	82
COc1cccc(Nc2ncc(C(=O)O)c3ccccc23)c1	102	102	100	105	104	95
CCN1/C(=C\C=C2\C(=O)N(c3ccccc3)C(=S)N2C)Sc2ccccc21	83	87	85	83	78*	83
COc1cc2[nH]c(=S)nc(NCC3CCCO3)c2cc1OC (stereo unspecified)	74*	80	84	74*	81	88
NNC(=O)CN1C(c2ccccc2Br)=Nc2ccc(Br)cc2C1c1ccccc1 (stereo unspecified)	98	96	95	89	96	97
CCCCN(CCCC)S(=O)(=O)c1c(C)[nH]c(=O)[nH]c1=O	101	97	96	98	100	98
C=CCn1c(CCCNC(=O)c2ccccc2OC)nc2ccccc21	98	100	99	97	99	104
Cc1cc(N=NC(=O)c2ccccc2O)c2ccccc2c1O	74*	78*	82	76*	83	91
CCc1ccc(N2C(=O)CN(Cc3cccs3)C2=S)cc1	99	91	93	93	96	96
COc1ccc(C(=O)c2c(O)cc(-c3ccc(OC)cc3)oc2=O)cc1	137*[activator]	118	116	117	118	125*[activator]
COc1ccc(OC)c(NC(=O)c2ccc(-n3cccn3)nc2)c1	104	97	98	100	100	97
O=C(Cn1nc2ccccc2n1)N/N=C/c1cc([N+](=O)[O-])ccc1O	61*	70*	79*	70*	73*	82
N#Cc1ccc(CN2CCN(C(=O)c3ccccc3)CC2)c(Cl)c1	101	98	94	99	100	97
CCOc1ccc(CCNC(=O)c2cc3ccccn3n2)cc1OCC	96	97	99	99	97	97
O=C(Nc1cc(S(=O)(=O)Nc2ccccc2Cl)ccc1O)c1sc2cc(Cl)ccc2c1Cl	83	85	78*	80	87	94
CCCCNC(=O)c1cc([N+](=O)[O-])[nH]n1	127*[activator]	104	108	108	106	104
N#Cc1c(=O)c2nc(NCc3ccccc3)ncc2n2ccccc12	79*	80	90	84	83	85
O=C(O)c1ccc(NS(=O)(=O)c2ccc3c(c2)C(=O)c2ccccc2C3=O)cc1	72*	81	83	80	83	88
CCC(/C=C1\Sc2ccc(OC)cc2N1CC)=C\c1sc2ccc(OC)cc2[n+]1CCCS(=O)(=O)[O-]	96	92	93	94	94	95
Cc1cccc(NC(=O)NC(C)C(c2ccccc2)N2CCN(C)CC2)c1 (stereo unspecified)	103	105	98	103	99	108
O=C(O)c1cccnc1SCc1ccccc1Cl	131*[activator]	118	121*[activator]	122*[activator]	116	115
COc1cc(/C=N/Nc2nnc3c(n2)[nH]c2ccccc23)ccc1O	86	79*	93	94	83	85
SMILES	Rac1 wt GTP bind	Rab2A wt mod	Rac1 mut GTP	Cdc42 wt GTP	HRas wt GTP	Rab7 wt GTP bind
C=CC#CC[N+]1(CC#Cc2ccccc2)CCOCC1	128*[activator]	100	116	107	106	101
CCOc1ccc2c(c1)c(N=NC(=N)N)c(O)n2C	78*	86	90	90	84	93
CC(NC(=O)COC(=O)c1cc(NS(=O)(=O)c2ccc(Cl)c([N+](=O)[O-])c2)ccc1O)C1CC2CCC1C2 (stereo unspecified)	101	98	99	98	102	100
O=c1[nH]c(SCc2c(Cl)cccc2Cl)nc2ccccc12	99	98	95	97	97	106
O=C(COc1ncnc2cc([N+](=O)[O-])ccc12)NCCc1ccc(Cl)cc1	77*	80	90	81	84	92
O=C(COc1ncnc2cc([N+](=O)[O-])ccc12)NC(=O)NC1CCCCC1	75*	79*	89	80	85	90
Cc1cc(C)n(C(=O)CNC(=O)C2COc3ccccc3O2)n1 (stereo unspecified)	104	100	97	102	99	96
COc1ccc(OCCN2C(=O)c3ccccc3C2=O)cc1	127*[activator]	106	107	111	93	96
COc1ccccc1OCCn1cc(C(=O)O)c2ccccc21	120*[activator]	114	120*[activator]	114	111	109
CCOc1cc(/C=N/Nc2nncc(-c3ccccc3)n2)ccc1O	74*	85	87	84	83	87
O=C(Nc1ccccc1)C1=C[C@H](c2coc3ccccc3c2=O)C[C@H](OCCCCO)O1	99	99	97	97	99	103
CCN(CC)S(=O)(=O)c1ccc2oc(C(=O)N3CCCCCC3)c(C)c2c1	107	109	101	112	109	103
COc1cccc(/C=N/Nc2ccc(C(=O)O)cc2)c1O	97	94	97	96	95	96
Cc1n[nH]c(=O)nc1N/N=C/c1ccc(O)c([N+](=O)[O-])c1	100	96	100	101	98	97
COc1ccc(/C=N/NC(=O)OC(C)(C)C)cc1OC	103	99	99	100	100	98
CCc1nnc(NC(=O)CSc2nc(-c3ccccc3)cc(-c3ccc(OC)cc3)c2C#N)s1	104	97	99	100	98	101
Cn1c(NCc2ccccc2)nc2c1c(=O)n(Cc1ccc(Br)cc1)c(=O)n2C	100	103	98	98	100	102
CCOc1cc(/C=N/NC(=O)c2cc(-c3cccnc3)nc3ccccc23)ccc1O	78*	83	88	83	86	99
COc1cc(NC(=O)CC2NCCNC2=O)cc(OC)c1 (stereo unspecified)	99	99	97	97	99	98
Cc1ccc(-n2c(SCC(N)=O)nnc2-c2cccnc2)c(C)c1	107	104	100	102	101	105
